From PubChem BioAssay (EPA / NIEHS)
Values joined by “and” are separate entries in the source; they are usually repeats but may differ in a detail not shown here. Identical values can stand only once. Results filed as inconclusive are left out. Active and inactive are the calls of the source. How the source made its calls: active means hit-call score of the fitted dose curve at least 0.9, where 1 is the maximum; inconclusive means response in the unintended direction; inactive means score below 0.9. Where a SMILES comes first, the peptide text is derived from it. Bridges are numbered along the chain shown (N, C = ends). [ ]: non-standard residue; d: D form. The star is where a group is joined. Ileψ(thiazoline)Cys = CC[C@H](C)[C@H](N)C1=N[C@H](C(=O)*)CS1; dOrn = NCCC[C@@H](N)C(=O)O

The compounds below were run against Cellular tumor antigen p53 (Homo sapiens) (UniProt P04637) (assay: TOX21_p53_BLA_p5_ratio: Tox21 HCT-116 p53 Agonism Beta-lactamase Assay, Ratio, Phase 5 (AID 2283599)).
Text: TOX21_p53_BLA_p5 is a cell-based, single-readout assay that uses HCT116, a human intestinal cell line, […] in a 1536-well plate.TOX21_p53_BLA_p5_ratio is an assay readout measuring reporter gene via receptor activity and designed using inducible reporter (beta lactamase induction) detected with GAL4 b-lactamase reporter gene. The signal is derived from the ratio of cleaved (ch2) to uncleaved (ch1) reporter gene substrate used as the measure of target activity.Data from the assay component TOX21_p53_BLA_p5_ratio was analyzed into 1 assay endpoint. This assay endpoint, TOX21_p53_BLA_p5_ratio, was analyzed in the positive analysis fitting direction relative to DMSO as the negative control and baseline of activity. Using a type of inducible reporter, gain-of-signal activity can be used to understand changes in the reporter gene as they relate to the gene TP53. Furthermore, this assay endpoint can be referred to as a primary readout, because this assay has produced multiple assay endpoints and this ratio serves a reporter gene function to understand target activity. To generalize the intended target to other relatable targets, this assay endpoint is annotated to the DNA binding intended target family, where the subfamily is tumor suppressor.
Thawing Method: Place 14 mL of pre-warmed thaw medium into a 15 mL of conical tub. Remove the vial of cells to be thawed from liquid nitrogen and thaw rapidly by placing at 37C in a water bath with gentle agitation for 1-2 minutes. Decontaminate the vial by wiping with 70% ethanol before opening in a biological safety cabinet. Transfer the vial contents drop-wise into 14 mL of thaw medium in a sterile 15-mL conical tub. Centrifuge cells at 900 rpm for 4 minutes and resuspend in thaw medium. Transfer contents to the T75 tissue culture flask containing Thaw Medium and place flask in a humidified 37C/5% CO2 incubator. Switch to growth medium at first passage.Propagation Method: Aspirate medium, rinse once in DPBS, add 0.25% Trypsin/EDTA and swirl to coat the cell evenly. Add an equal volume of Growth Medium to inactivate Trypsin after 2-3 minutes incubation at 37C. Centrifuge cells at 900 rpm for 4 minutes and resuspend in growth medium. Cell should be passage or fed at least twice a week.Assay Protocol: Harvest cells from culture in growth medium and resuspend in assay medium. 2.2 Dispense 4000 cells/5 uL/well into 1536-well black/clear bottom plates using a Multidrop dispenser. After the cells were incubated at 37C for 5 hours, 23 nL of compounds dissolved in DMSO were transferred to the assay plate by a PinTool resulting in a 217-fold dilution. Incubate the plates for 16 hours at 37C, 5% CO2. Add 1 uL of 6X LiveBLAzer FRET B/G (CCF4-AM) Substrate Mixture to each well using a BioRAPTR dispenser and incubate the plates at room temperature for 2 hours. Measure fluorescence intensity at 460 and 530 nm emission and 405 nm excitation by an Envision detector. Data is expressed as the ratio of 460nm/530nm emissions. Add 4 uL of Cell-titer Glo to each well using BioRAPTR and incubate the plates at room temperature for 2 hours. Measure fluorescence intensity by a VewLux plate reader.

Cellular tumor antigen p53 (Homo sapiens), sequence (P04637 whole entry, looked up, the tested form may be a part): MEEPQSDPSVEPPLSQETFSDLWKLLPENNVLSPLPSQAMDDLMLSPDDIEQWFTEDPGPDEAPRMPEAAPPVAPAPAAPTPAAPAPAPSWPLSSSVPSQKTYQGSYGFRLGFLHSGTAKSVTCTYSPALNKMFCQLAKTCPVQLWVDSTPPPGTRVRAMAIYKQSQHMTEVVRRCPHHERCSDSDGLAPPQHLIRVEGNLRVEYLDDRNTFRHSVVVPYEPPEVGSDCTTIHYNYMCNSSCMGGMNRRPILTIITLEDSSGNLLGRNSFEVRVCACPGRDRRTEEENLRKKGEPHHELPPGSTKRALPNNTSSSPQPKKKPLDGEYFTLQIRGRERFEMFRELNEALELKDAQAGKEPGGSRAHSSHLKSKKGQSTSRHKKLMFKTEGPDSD

Q: For `C=CCOC(=O)C(=C)C`, which outcome is on record?
A: Its outcome is “inactive”.

Q: Which outcome does the source give for `Oc1cc(O)c2c(c1)O[C@H](c1ccc(O)c(O)c1)[C@H](O)C2` here?
A: The outcome was “inactive”.

Q: For `N#C/C(=C1/SC[C@@H](c2ccc(Cl)cc2Cl)S1)n1ccnc1`, which outcome is on record?
A: Its outcome is “inactive”.

Q: With `CN1CCC(=C2c3ccccc3C=Cc3ccccc32)CC1` as the compound, how does the outcome read?
A: Its outcome is “inactive”.

Q: `CCCCCCC1CCCC(=O)O1` (stereo not given) was tested. Which outcome did it give?
A: Its outcome is “inactive”.

Q: `CN1C(=O)OC(C)(C)C1=O` was tested. Which outcome did it give?
A: Its outcome is “inactive”.

Q: Which outcome does the source give for `CCCCNc1cc(C(=O)O)cc(S(N)(=O)=O)c1Oc1ccccc1` here?
A: Its outcome is “inactive”.

Q: For `CCCC(=O)O[C@]1(C(=O)COC(C)=O)CC[C@H]2[C@@H]3C[C@H](F)C4=CC(=O)C=C[C@]4(C)[C@@]3(F)[C@@H](O)C[C@@]21C`, which outcome is on record?
A: Its outcome is “inactive”.

Q: How did the outcome turn out when `Nc1cccc2c1CN(C1CCC(=O)NC1=O)C2=O` (stereo not given) was run?
A: Its outcome is “inactive”.

Q: For `OCC(O)[C@@H](O)[C@H](O)[C@H](O)CO[C@H]1O[C@H](CO)[C@@H](O)[C@H](O)[C@H]1O` (stereo not given in full), which outcome is on record?
A: The outcome was “inactive”.

Q: How did the outcome turn out when `CC/C=C\CCO` was run?
A: Its outcome is “inactive”.

Q: With `CC(C)NCC(O)COc1cccc2[nH]ccc12` (stereo not given) as the compound, how does the outcome read?
A: The outcome was “inactive”.

Q: With `CC(C)C[C@H](NC(=O)[C@H](Cc1ccccc1)NC(=O)c1cnccn1)B(O)O` as the compound, how does the AC50 read?
A: The AC50 was 25.2 nM (active) and 15.7 nM (active).

Q: With `C=COCC(C)C` as the compound, how does the outcome read?
A: The outcome was “inactive”.

Q: For `C/C=C(\C)C=O`, which outcome is on record?
A: Its outcome is “inactive”.

Q: For `CC1=C[C@H](O)CC(C)(C)[C@H]1/C=C/C(C)=C/C=C/C(C)=C/C=C/C=C(C)/C=C/C=C(C)/C=C/C1=C(C)C[C@@H](O)CC1(C)C`, which AC50 is on record?
A: The AC50 was 38.4 µM (active).

Q: How did the outcome turn out when `CC(=O)Oc1cccc(C(=O)O)c1OC(C)=O` was run?
A: The outcome was “inactive”.

Q: Which outcome does the source give for `CCN1CCCC1CNC(=O)c1cc(S(=O)(=O)CC)ccc1OC` (stereo not given) here?
A: Its outcome is “inactive”.

Q: `CN1C[C@H](C(=O)N[C@]2(C)O[C@@]3(O)[C@@H]4CCCN4C(=O)[C@H](Cc4ccccc4)N3C2=O)C[C@@H]2c3cccc4[nH]cc(c34)C[C@H]21` was tested. Which outcome did it give?
A: The outcome was “inactive”.

Q: Which outcome does the source give for `O=C(O)c1nc(=O)[nH]c(=O)[nH]1` here?
A: Its outcome is “inactive”.

Q: Which outcome does the source give for `CCCCCCCCCCCCCCC(=O)NC(CO)CCCCCCCCCCCCCC` (stereo not given) here?
A: The outcome was “inactive”.

Q: For `COc1ccccc1/C=C/C=O`, which outcome is on record?
A: Its outcome is “inactive”.

Q: How did the outcome turn out when `O=C(O)C1CCCN1` (stereo not given) was run?
A: The outcome was “inactive”.

Q: `CCCCOC(=O)CC` was tested. Which outcome did it give?
A: The outcome was “inactive”.

Q: For `COC(=O)[C@H]1[C@H]2C[C@@H]3c4[nH]c5cc(OC)ccc5c4CCN3C[C@H]2C[C@@H](OC(=O)/C=C/c2cc(OC)c(OC)c(OC)c2)[C@@H]1OC`, which outcome is on record?
A: Its outcome is “inactive”.

Q: How did the outcome turn out when `O=C(O)c1cc(Cl)cc(Cl)c1` was run?
A: Its outcome is “inactive”.

Q: For `C=CCN1C[C@H](C(=O)N(CCCN(C)C)C(=O)NCC)C[C@@H]2c3cccc4[nH]cc(c34)C[C@H]21`, which outcome is on record?
A: The outcome was “inactive”.

Q: `CCCCCCCCCOC(=O)c1ccccc1C(=O)OCCCCCCCCC` was tested. Which outcome did it give?
A: The outcome was “inactive”.

Q: `CCC(=O)C=CC1C(C)=CCCC1(C)C` (stereo not given) was tested. Which outcome did it give?
A: Its outcome is “inactive”.

Q: With `COC(=O)[C@H]1[C@H]2C[C@H]3c4[nH]c5ccccc5c4CCN3C[C@H]2CC[C@@H]1O` as the compound, how does the outcome read?
A: Its outcome is “inactive”.

Q: How did the outcome turn out when `CC(CO)(CO)CO` was run?
A: Its outcome is “inactive”.

Q: `Cc1nc2sccn2c(=O)c1CCN1CCC(=C(c2ccc(F)cc2)c2ccc(F)cc2)CC1` was tested. Which outcome did it give?
A: The outcome was “inactive”.

Q: With `CC[C@H](C)[C@H](N)C1=N[C@H](C(=O)N[C@@H](CC(C)C)C(=O)N[C@H](CCC(=O)O)C(=O)N[C@H](C(=O)N[C@H]2CCCCNC(=O)[C@H](CC(N)=O)NC(=O)[C@@H](CC(=O)O)NC(=O)[C@H](Cc3cnc[nH]3)NC(=O)[C@@H](Cc3ccccc3)NC(=O)[C@H]([C@@H](C)CC)NC(=O)[C@@H](CCCN)NC2=O)[C@@H](C)CC)CS1` ({Ileψ(thiazoline)Cys}-L[dE]IK[dOrn]I[dF]H[dD]N; lactam 4-C) as the compound, how does the outcome read?
A: The outcome was “inactive”.

Q: For `CCCCOc1ccc(C(=O)CCN2CCCCC2)cc1`, which outcome is on record?
A: The outcome was “inactive”.

Q: `NCCCC[C@H](NC(=O)[C@@H]1CCCN1C(=O)[C@@H]1CSSC[C@H](N)C(=O)N[C@@H](Cc2ccc(O)cc2)C(=O)N[C@@H](Cc2ccccc2)C(=O)N[C@@H](CCC(N)=O)C(=O)N[C@@H](CC(N)=O)C(=O)N1)C(=O)NCC(N)=O` was tested. Which outcome did it give?
A: Its outcome is “inactive”.

Q: `C[C@@H]1C[C@H]2[C@@H]3CCC4=CC(=O)C=C[C@]4(C)[C@@]3(F)[C@@H](O)C[C@]2(C)[C@@]1(O)C(=O)COC(=O)c1cccc(S(=O)(=O)O)c1` was tested. Which outcome did it give?
A: Its outcome is “inactive”.

Q: How did the outcome turn out when `C[C@@H]1C[C@H]2[C@@H]3CCC4=CC(=O)C=C[C@]4(C)[C@@]3(F)[C@@H](O)C[C@]2(C)[C@H]1C(=O)CO` was run?
A: Its outcome is “inactive”.

Q: For `CC(C)(Oc1ccc(Cl)cc1)C(=O)O`, which outcome is on record?
A: The outcome was “inactive”.

Q: For `C1=CCC(c2ccccc2)CC1` (stereo not given), which outcome is on record?
A: Its outcome is “inactive”.

Q: `ON=C1CCCC1` was tested. Which outcome did it give?
A: The outcome was “inactive”.
